# Only some compounds are listed: those with a hit (about 2.9% of all), similar ones and a draw of the others.
# HEK293 cAMP ctrl – raises cAMP in parental HEK293 cells, TSHR agonist counter-screen; actives 2.5% (n = 73,000); Potency, µM (top dose mostly 57.1 µM), inactives show at the highest dose activation, actives largely listed as activators; parental HEK293 CNG cAMP sensor, membrane potential fluorescence; active means well fitted activation curve with a large enough effect; inconclusive means small, poorly fitted or top-dose-only effect; inactive means no such curve, though single readings can be large or run the other way; further: % of control where 0% means no effect; nearly all actives have a fitted effect of over 55% in size
#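 Counterscreen for endogenous-receptor signalling: CNG-channel HEK 293 cells report cAMP rise by membrane depolarization. After 60 min dye equilibration with 100 uM RO 20-1724, compounds incubated 30 min before bottom-read fluorescence at 590 nm.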
# TSHR ag – agonists of human thyroid stimulating hormone receptor; P16473; HEK293-CNG-TSHR cells (CNG channel as cAMP sensor), membrane potential dye, cAMP; Potency, µM (highest dose often 57.1 µM), without a hit: top-dose activation, hits mostly activators; actives 0.48% (n = 73,000); active means well fitted activation curve with a large enough effect in the main read-out, with a control signal flat, not every such curve was filed as active; inconclusive means small, poorly fitted or top-dose-only effect, or a change in a side signal; inactive means no such curve, though single readings can be large or run the other way; % of control where 0% means no effect;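 further: the control signal comes from parental cells without the receptor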
# Target sequence (P16473 whole entry, looked up): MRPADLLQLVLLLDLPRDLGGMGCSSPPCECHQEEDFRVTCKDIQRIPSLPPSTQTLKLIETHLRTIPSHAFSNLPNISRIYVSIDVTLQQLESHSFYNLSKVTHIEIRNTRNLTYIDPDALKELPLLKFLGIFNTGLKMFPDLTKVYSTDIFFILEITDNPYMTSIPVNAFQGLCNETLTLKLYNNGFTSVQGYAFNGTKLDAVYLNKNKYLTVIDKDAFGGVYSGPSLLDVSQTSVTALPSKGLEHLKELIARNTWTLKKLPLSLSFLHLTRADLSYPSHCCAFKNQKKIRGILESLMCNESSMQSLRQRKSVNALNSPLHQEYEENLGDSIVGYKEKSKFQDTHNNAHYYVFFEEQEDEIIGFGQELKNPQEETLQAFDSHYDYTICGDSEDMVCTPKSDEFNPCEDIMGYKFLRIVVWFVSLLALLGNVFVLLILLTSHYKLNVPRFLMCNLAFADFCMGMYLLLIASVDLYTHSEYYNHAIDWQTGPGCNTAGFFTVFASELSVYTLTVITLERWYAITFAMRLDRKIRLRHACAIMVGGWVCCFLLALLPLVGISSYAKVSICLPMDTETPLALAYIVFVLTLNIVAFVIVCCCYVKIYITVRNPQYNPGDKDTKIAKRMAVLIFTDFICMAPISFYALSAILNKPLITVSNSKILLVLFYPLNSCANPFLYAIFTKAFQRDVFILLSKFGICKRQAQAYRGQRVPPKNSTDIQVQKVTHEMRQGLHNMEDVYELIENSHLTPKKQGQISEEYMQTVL
#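 cAMP rise detected as CNG-channel membrane depolarization by fluorescent dye (emission 590 nm), 30 min after compound, following 60 min dye loading containing 100 uM RO 20-1724 at room temperature. Cells: TSHR/CNG HEK 293, with parental CNG HEK 293 as control.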
# Starred values were filed as active, the others as inactive; u = inconclusive; x = not tested or not shown; [ ] = another dose, or the depositor's remark. Potency means the concentration at half of the fitted maximal effect.
SMILES,HEK293 cAMP ctrl,TSHR ag
N#C/C(=C\Nc1ccccn1)C(=O)c1ccco1,1%[11.4 µM],0%[11.4 µM]
CCc1ccc(S(=O)(=O)Nc2ccc(O)c(C(=O)O)c2)cc1,1%,6%
COc1ccc(Cl)cc1C(=O)N(Cc1nc(-c2cccc(C)c2)no1)C(C)C,12%[11.4 µM],25µM*
CCOC(=O)Cn1c(=N)n(CCOc2cccc(C)c2)c2ccccc21,23%,-16%
CC(=O)OC[C@@H]1O[C@@H](O/N=C2/C[C@@H](O)[C@@H](O)[C@@H]3[C@H]4C(=O)N(c5ccc(F)cc5F)C(=O)[C@@H]4CC[C@H]23)[C@H](OC(C)=O)[C@H](OC(C)=O)[C@@H]1OC(C)=O,-7%[11.4 µM],-4%[11.4 µM]
c1coc(Cn2nnnc2CN2CCN(C3CCCCC3)CC2)c1,19%,0%
CCOC(=O)CN(C(=O)Cn1nnc2ccccc21)C(C(=O)NCCOC)c1ccccc1 (stereo unspecified),7%,-1%
COc1ccc(-c2noc(CSc3nc(-c4ccccc4)cc(=O)[nH]3)n2)cc1OC,6%,16µM*
O=C(O)c1ccc2c(c1)nnn2C1CCCCC1,-14%,-4%
CC(=O)C(Sc1nn(C)c(=S)s1)C(=O)Nc1ccccc1 (stereo unspecified),20µM*,u
C[C@@H](C(=O)Nc1ccc2ccccc2c1)[C@H]1C[C@]1(C)[C@H](NC(=O)c1ccccc1)c1ccccc1,11%,16%
COc1cccc(-n2nnc3c(=O)n(CC(=O)NC4CCCC4)cnc32)c1,-5%,1%
Cc1noc(C)c1CSc1nc2ccccc2nc1NS(=O)(=O)c1ccc(Cl)cc1,1%,13%
COCCn1nnnc1C(CC(C)C)N1CCN(C(=O)c2ccco2)CC1 (stereo unspecified),20%,0%
O=C(COC(=O)C1CC2C=CC1C2)NCc1ccco1 (stereo unspecified),-5%,0%
COc1cccc(-n2nnc3c(=O)n(Cc4ccc(C)cc4)cnc32)c1,16µM*,u
CN(C)c1ccc(-c2cncnc2NCCN2CCOCC2)cc1,-1%,4%
NC(N)=NC(N)=Nc1ccc(C(=O)O)cc1,12%[11.4 µM],21%[11.4 µM]
CC(=O)Nc1ccc2c(c1)C(=Nc1ccc(C(=O)O)cc1)c1ccccc1-2,-6%[11.4 µM],-1%[11.4 µM]
CC1(C)CNC(=O)c2sc(N3CCCCC3)nc2C1,20µM*,u
C[C@@H](C(=O)Nc1ccc2ccccc2c1)[C@H]1C[C@]1(C)[C@H](NC(=O)c1cnccn1)c1ccccc1,16µM*,u
COC(=O)c1ccc(Nc2nc(C)cc(=O)[nH]2)cc1,13µM*,u
Cc1c(C(=O)N2CCN(c3ccccn3)CC2)oc2ccccc12,19%,25%
CCOC(=O)c1sc(NC(=O)CSc2nncs2)c(C(=O)OCC)c1C,25µM*,u
N=C1Sc2ccccc2C2=NCCCN12,3%,0%
SMILES,HEK293 cAMP ctrl,TSHR ag
c1ccc(-c2ccc(N3CCCC4(CCNCC4)C3)cc2)cc1,-53%,u
CC(C)CC(c1nnnn1C1CCCC1)N1CCN(C(=O)c2ccco2)CC1 (stereo unspecified),7.9µM*,u
Cc1ccc(S(=O)(=O)N2CCN(CCO)CC2)cc1-c1nnc2c3ccccc3c(C)nn12,8%,16µM*
Cc1nc(NCCO)c2nc(-c3ccccc3)n(CC3CCN(C)CC3)c2n1,9%,6%
N=C(c1ccc2ccccc2c1)c1ccccc1Cc1ccccc1,14%[11.4 µM],5%[11.4 µM]
Cc1cc(C2(c3cc(C)c(O)c(C(=O)O)c3)OS(=O)(=O)c3ccccc32)cc(C(=O)O)c1O,2%[11.4 µM],-1%[11.4 µM]
CCCC(c1nnnn1C1CCCC1)N1CCN(C(=O)c2ccco2)CC1 (stereo unspecified),16µM*,u
C#CCCCO/N=C1/C[C@@H](O)[C@@H](O)[C@@H]2[C@@H]3C(=O)N(Cc4ccc5c(c4)OCO5)C(=O)[C@H]3CC[C@@H]12,6%[11.4 µM],18%[11.4 µM]
CC(=O)C1=C(C)NC(SCC(=O)c2ccccc2)=C(C#N)C1CC(C)C (stereo unspecified),3%,10µM*
COC(=O)[C@@]1(Cc2ccc(F)cc2)[C@H]2c3cc(C(=O)N4CCCC4)n(Cc4c(CO)[nH]cc(C)c4=O)c3C[C@H]2CN1C(=O)c1ccccc1,4%[0.457 µM],2%
NC(=O)CSc1nc2scc(-c3ccco3)c2c(=O)n1-c1ccccc1,-8%,x
Cc1cc(NC(=O)c2cc(-c3ccccn3)nc3ccccc23)no1,18%,25%
O=[N+]([O-])c1ccc(CSCc2ccc(Cl)cc2)cc1,4%[11.4 µM],3%[11.4 µM]
NCCNC(=S)S,-1%[11.4 µM],0%[11.4 µM]
CC(=O)Nc1ccc(S(=O)(=O)N(C)c2ccc(O)cc2)cc1,2%,-1%
CCN(C(=O)CN1CCCc2ccccc21)c1c(N)n(Cc2ccccc2)c(=O)[nH]c1=O,0%,8%
C=CC(=O)OCC(CO)(COC(=O)C=C)COC(=O)C=C,-16%,-2%
COc1ccc(-c2noc(CSc3nc4ccccc4c(=O)n3-c3ccccc3)n2)cc1,22%,15%
Oc1ccc(Cn2c(-c3ccc(O)cc3)nc3ccccc32)cc1,-1%[11.4 µM],5%[11.4 µM]
O=C1c2ccccc2C(Nc2ccc(Cl)cn2)N1c1ccccn1 (stereo unspecified),16µM*,u
COC(=O)C/C=C/C(C)C(OC)c1ccccc1Br (stereo unspecified),5%[11.4 µM],9%[11.4 µM]
O=C(CCN1C(=O)c2ccccc2C1=O)N1CCN(C(=O)c2ccccc2)CC1,28%,25µM*
Cn1cc(S(=O)(=O)Nc2ccc(F)cc2F)c(=O)n(C)c1=O,19%,2.5µM*
COc1ccc(C(=O)NCCCn2ccnc2)cc1,1.3µM*,u
CN(C(=O)c1ccccc1C(=O)O)C1CC(C)(C)NC(C)(C)C1,7%,-1%
SMILES,HEK293 cAMP ctrl,TSHR ag
Cc1cccc(OCCSc2nnc(-c3ccoc3C)n2C)c1,27%,23%
CCCC[C@@H]1C[C@H]1C(NC(=O)c1ccccc1)c1ccccc1 (stereo partly specified),13µM*,u
CCOc1ncccc1C(=O)OCc1nnc(-c2ccccc2)o1,14%,5%
COC(=O)c1nnn(-c2nonc2N)c1CSc1ccccn1,32µM*,u
O=C(C1CCC(CNS(=O)(=O)c2cccc3cccnc23)CC1)N1CCCC1 (stereo unspecified),25µM*,u
Cc1cccc(CNc2ncncc2-c2ccc(C(=O)N(C)C)cc2)c1,7%,13%
Cc1cccc2cc(CN(Cc3nnnn3Cc3ccco3)C3CCCC3)c3nnnn3c12,10µM*,u
O=C(C1CCC(CNS(=O)(=O)c2cccs2)CC1)N1CCCCC1 (stereo unspecified),11%,2%[11.4 µM]
CCC(c1nnnn1CCc1ccccc1)N(Cc1ccco1)Cc1cc2cc(C)cc(C)c2[nH]c1=O (stereo unspecified),13µM*,u
CN(C)CN1CSC(=S)N(CN(C)C)C1,2%[11.4 µM],-5%[11.4 µM]
Cc1cc(NC(=O)c2cccc(C(=O)Nc3cc(C)on3)n2)no1,4%,2%
BrC(Br)C(Br)Br,-11%,u
COc1ccc(/C=C/N(CCc2ccc(OC)c(OC)c2)C(=O)c2ccccn2)cc1,15%[11.4 µM],5%[11.4 µM]
